The panel holds about 83,000 compounds, 20% with a hit somewhere; the sample as a whole holds those more often.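 Activity criterion: percent growth below 10, measured after cells in 96-well plates were exposed to a single compound concentration for 48 hours.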 The source made the active and inactive calls.
What follows are molecules tested on HS 578T breast (assay: NCI-60 one-dose screen, 48 h (100 = growth as untreated, 0 = no growth, -100 = all killed)). Conditions: 10 µM.
Description: Growth inhibition of the HS 578T human tumor cell line is measured as a screen for anti-cancer activity. Cells are grown in 96 well plates and exposed to the test compound for 48 hours. Compounds are tested at a single concentration, which is 10^-5 M for most compounds. The reported endpoint is percent growth (GI% or GIPRCNT), where numbers from 0 - 100% represent growth inhibition, and numbers from -100% - 0 represent cell death. For example, a value of 40 represents 60% growth inhibition. A value of 0 means no net growth occurred over the course of the experiment. A value of -40 indicates 40% of cells at the beginning of the experiment died by the end of the experiment. A value of -100 means all cells are dead at the end of the experiment.
NCI-60 Human Tumor Cell Lines Screen was performed using the standard one-dose NCI protocol, which is described in more detail at https://dtp.cancer.gov/discovery_development/nci-60/default.htm.
Compounds with GIPRCNT values below 10 were considered active. Activity score was based on GIPRCNT using the following formula: […]
Score is 0 for GIPRCNT values of 100 or above, 50 for GIPRCNT values of 0, and 100 for GIPRCNT values of -100.

Compound | growth
C#CCNC(=S)N/N=C(\C)c1ccccn1 | 70.2% (inactive)
CN1CCN(Cc2ccc(NC(=O)c3cccc(C#Cc4cnc(N)c5ncccc45)c3F)cc2C(F)(F)F)CC1 | 18% (inactive)
CCCCC(CCc1ccccn1)C(=O)c1ccccc1 (stereo not given) | 112% (inactive)
CCCc1n(Cc2ccc3ccccc3n2)cc[n+]1Cc1ccc2ccccc2c1 | 24.4% (inactive)
CCN(CC)Cc1cc(Nc2ccnc3cc(Cl)ccc23)cc(-c2ccc(Cl)cc2)c1O | -33.5% (active)
N[C@@H](CO)C(=O)O | 117% (inactive)
CC(C)(C)NC(=O)C(OC(=O)C1CCc2cc(F)ccc2O1)c1ccccc1Cl (stereo not given) | 99.7% (inactive)
O=c1[nH]cnc2nc[nH]c12 | 123% (inactive)
O=C1/C(=C\c2cccn2Cc2ccc(Cl)cc2)c2ccccc2N1c1c(Cl)cccc1Cl | 97.2% (inactive)
CC[C@H](Nc1nc(N)nc(N)c1Cl)c1nc2cccc(NCc3ccc(C(=O)NO)cc3)c2c(=O)n1-c1ccccc1 | 20.9% (inactive)
O=C(Oc1c(Cl)c(Cl)c(Cl)c(Cl)c1Cl)C1CCCN1C(=O)OCc1ccccc1 (stereo not given) | 73.2% (inactive)
Brc1cccc(-n2ncc3c(Nc4ccc(-c5nnc(-c6ccccc6)o5)cc4)ncnc32)c1 | 110% (inactive)
Fc1[nH]nc2ccc([C@@H]3Nc4ccc5[nH]ncc5c4[C@H]4C5CCC(C5)[C@@H]34)cc12 (stereo not given in full) | 34.8% (inactive)
COc1ccc(/C=C2\Cc3c(Br)cccc3C2=O)c(OC)c1 | 80.5% (inactive)
COc1ccc(C2=NN(C=O)C(c3ccc(OS(=O)(=O)c4ccc(C)cc4)c(OC)c3)C2)cc1 (stereo not given) | 60.1% (inactive)
COc1ccc(CCN2COc3c([C@@H](C)CCC=C(C)C)ccc(C)c3C2)cc1OC | 76.9% (inactive)
COc1ccc(Nc2ncnc3c2sc2nc(C)cc(C)c23)cc1 | 93% (inactive)
CCOc1ccc([C@@H]2[C@@H](Oc3ccccc3)C(=O)N2c2cc(OC)c(OC)c(OC)c2)cc1 | 34.6% (inactive)
N#Cc1c(N)c(C(=O)c2ccc3c(c2)OCCO3)n2c1CCCC2 | 36.3% (inactive)
CC(C)OC(=O)c1ccc([N+](=O)[O-])cc1 | 112% (inactive)

Compound | growth
O=c1c2sc3ccccc3c2nnn1-c1ccc(F)c(Cl)c1 | 33% (inactive)
COc1cc2nccc(Oc3ccc(NC(=O)C4(C(=O)Nc5c(F)cc(F)cc5F)CC4)cc3)c2cc1Oc1ccc(N)cn1 | 25.8% (inactive)
COc1cc2c(cc1OC)C(=O)C(Br)CC2 (stereo not given) | 88.8% (inactive)
COC(=O)/C=C/c1cc(OC(C)=O)c2c(c1)[C@@H](C(=O)OC)[C@H](c1ccc(OC(C)=O)c(OC(C)=O)c1)O2 | 7.01% (active)
Cc1ccc(Nc2nc(NCCO)c3ccccc3n2)cc1C | 36.1% (inactive)
CCCCCCCCCCCCCCCCOc1ccc(S(=O)(=O)N(C)C)cc1[N+](=O)[O-] | 80.4% (inactive)
Cc1[nH]nc2ccc3nc(-c4ccc5[nH]ncc5c4)c4c(c3c12)CCCC4 | -6.38% (active)
O=C(c1ccc(C(F)(F)F)c(Cl)c1)N(Cc1ccc(Cl)cc1)c1ccc(-c2cc(C(F)(F)F)[nH]n2)c(O)c1 | 3.66% (active)
O=C1Cc2c([nH]c3ccc([N+](=O)[O-])cc23)-c2ccccc2N1 | 25.6% (inactive)
COc1cccc2nc(Nc3cccc(NC(=O)c4ccc(N5CCN(C)CC5)c(C(F)(F)F)c4)c3)ccc12 | 32.6% (inactive)
O=C(/C=C/c1ccccc1)n1c(-c2ccccc2)nc2ccccc21 | 104% (inactive)
Cn1nc(C(F)(F)F)cc1-c1c[nH]c(OCc2ccc(Cl)cc2)c(-c2ccc(Cl)c(C(F)(F)F)c2)c1=O | -1.78% (active)
CC(=O)OC1Oc2cc(C)c(C)cc2-c2oc(=O)c(-c3cc4ccccc4oc3=O)cc21 (stereo not given) | 423% (inactive)
Oc1ccc(Nc2ncnc3c2sc2ncccc23)cc1 | 82.7% (inactive)
O=C(Nc1cnc(C(F)(F)F)cn1)c1cc(Cl)ccc1O | 8.53% (active)
Nc1cc2nc3ccccc3oc-2cc1=O | -38.3% (active)
Cc1cc(C)c2c(n1)sc1c(Nc3ccc(OCc4ccccc4)cc3)ncnc12 | 108% (inactive)
COc1ccc(C2C3=C(COC3=O)N(CCO)c3cc(OC)c(OC)cc32)cc1 (stereo not given) | 106% (inactive)
CC(C)N1CCN(c2ccncc2S(=O)(=O)N2CCN(C)CC2)CC1 | 105% (inactive)
COCCOCCOCc1n(Cc2ccc3ccccc3n2)c2ccccc2[n+]1Cc1ccc2ccccc2c1 | 20.3% (inactive)
